Experimental data from PubChem BioAssay AID485275 (NMMLSC, 2010).
The campaign covered roughly 330,000 compounds. About 1,400 (0.42%) were called active. Shown is part of a subset that was picked to be rich in actives. Unmarked numbers belong to inactive results.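 How the source made its calls: active means plate passing quality check with inhibition over a set limit, or well fluorescence over plate mean plus 4 SD; inactive means the rest.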

Assay: antifungal drug efflux pump blockers, triplex strains – S. cerevisiae, Nile Red, multiplex, primary screen (AID 485275);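 further: Nile Red retained in pooled yeast measured as flow cytometry median fluorescence; 0% = buffer negative control and 100% = Enniatin B positive control; higher means more Nile Red kept so more efflux inhibition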
Settings: S. cerevisiae Candida pump triplex, at 10 µM, hits give high values

Structure (SMILES)	inhibition
COc1ccccc1CNC(=O)C1CCN(S(=O)(=O)c2ccc3c(c2)CC(C)N3C(=O)C2CC2)CC1 (configuration not stated)	0.09%
CC(C)N(c1ccccc1)c1ncnc(NCCC(=O)O)c1[N+](=O)[O-]	0.29%
CCCCN(C(=O)C(CCSC)N1C(=O)c2ccccc2C1=O)c1c(N)n(CCC)c(=O)[nH]c1=O (configuration not stated)	-0.17%
O=C1CC2(CCN(C(=O)COc3ccc(F)cc3)CC2)Oc2ccccc21	-0.44%
COc1ccc(OC)c(-n2nnnc2SCC(=O)Nc2cc(C)ccc2OC)c1	-0.01%
O=c1c2ccccc2oc2nc(C3CCCCC3)n(Cc3ccco3)c(=O)c12	-0.05%
Cc1ccc(C)c(-n2nnnc2SCC(=O)c2c(N)n(C)c(=O)n(C)c2=O)c1	-0.07%
CC1CCCCC1NC(=O)c1cn(C)c2ccc(S(=O)(=O)N3CCOCC3)cc2c1=O (configuration not stated)	-0.14%
CCCn1c(O)c(CN2CCCC(C)C2)c(C)c(C#N)c1=O (configuration not stated)	-0.15%
CC(C)C(=O)N1CCC2(CC1)Oc1ccc(F)cc1C(=O)C21CC(c2ccccc2)=NO1 (configuration not stated)	78.3% (active)
Cc1nc2sc(C(c3ccco3)N3CCC4(CC3)OCCO4)c(O)n2n1 (configuration not stated)	-0.06%
CC1CCCCC1NC(=O)Cn1c(=O)cnc2ccccc21 (configuration not stated)	-0.23%
CCCc1nc(-c2ccccc2O)n(-c2ccccc2)n1	0.2%
O=C1c2ccccc2[C@@H]2C[C@@H](O)[C@H](Nc3ccccc3Cl)CCN12	0.16%
COc1ccc(C(=O)NC2CC(C)(C)Cc3c2cnn3-c2ccccc2)c(OC)c1 (configuration not stated)	1.15% (active)
CC(=O)Nc1ccc(S(=O)(=O)NC(C)C(=O)OCCOc2ccc(F)cc2)cc1 (configuration not stated)	-0.06%
O=C(NC(=S)Nc1ccc2oc(=O)ccc2c1)c1ccc(-c2cccc(Cl)c2Cl)o1	0.12%
COc1ccc(-n2nnc3c(=O)n(CC(=O)N4CCC(Cc5ccccc5)CC4)cnc32)cc1	0.1%
COc1ccc(N(CC(=O)NCC2CCCO2)C(=O)CCC(=O)Nc2nccs2)c(OC)c1 (configuration not stated)	0.02%
Cn1c(N)c(C(=O)COC(=O)COc2ccc(Cl)cc2)c(=O)n(C)c1=O	0%
O=C(OCC(=O)c1c[nH]c2ccccc12)c1cccc(O)c1	0.55%
COc1ccc(/C=C(\C#N)c2c[nH]c3ccccc23)cc1	0.35%
CCn1c(=O)c(C(=O)NCc2ccc3c(c2)OCO3)c(O)c2ccccc21	-0.11%

Structure (SMILES)	inhibition
COc1ccc(Cc2nc3ccc(C(=O)N4CCC(N(C)C)C4)cc3o2)cc1 (configuration not stated)	-0.47%
COc1ccc(CCNS(=O)(=O)c2cn(C)nc2C)cc1	-0.02%
COc1ccc(C2(C)NC(=O)N(CC(=O)c3ccc4c(c3)OCO4)C2=O)cc1 (configuration not stated)	0.11%
NNC(=O)COc1ccc(C2SCCS2)cc1	0.52% (active)
CC(=O)c1ccc(N2CCN(C(=O)C3CCN(S(=O)(=O)c4ccc5c(c4)CC(C)N5C(=O)C4CC4)CC3)CC2)cc1 (configuration not stated)	40.5% (active)
CC(=O)Nc1ccc(S(=O)(=O)N2CCC(C(=O)NC3CC3)CC2)cc1	-0.06%
COc1ccc(CNc2ccc3c(c2)CCC3)cc1OC	0%
CCn1cc(C(=O)N2CC(C)CC(C)C2)c(=O)c2cc(S(=O)(=O)N3CCCC3)ccc21 (configuration not stated)	0.08%
COc1cc(NC(=O)c2ccc3c(c2)OCO3)ccc1NC(=O)c1cccs1	-0.1%
O=C(CCCCCn1c(=O)[nH]c2ccccc2c1=O)NCCc1c[nH]c2ccccc12	0.52% (active)
CCN(CC(=O)Nc1cccc(S(N)(=O)=O)c1)Cc1nc2ccccc2c(=O)[nH]1	-0.01%
COc1ccc(CCNC(=O)C(=O)NCC2OCCN2S(=O)(=O)c2ccc(F)cc2)cc1OC (configuration not stated)	0.07%
O=S(=O)(NCC1OCCc2ccccc21)c1ccccc1 (configuration not stated)	-0.08%
COc1ccc(C(=O)NC(=S)Nc2ccccc2N2CCN(S(C)(=O)=O)CC2)cc1OC	0.06%
CCCc1nc(N2CCN(C)CC2)c2sc(=S)n(-c3ccccc3)c2n1	0.75% (active)
O=C(COC(=O)c1ccc(N2CCCC2=O)cc1)c1ccc(OC(F)F)cc1	0.24%
CCn1c(SCc2ccccc2)nc2cc(OC)c(OC)cc2c1=O	-0.05%
CCCNC(=O)N1CCC(c2ccc3c(c2)OCO3)CC1	0.01%
CCC(Cc1ccccc1)NS(=O)(=O)c1ccc2c(c1)NC(=O)CS2 (configuration not stated)	-0.01%
COc1ccccc1C1CCN(c2ccc([N+](=O)[O-])cn2)CC1	0.16%
CCOCCCn1c(NN)nc2ccccc2c1=O	0.04%
C=CC[C@H](CC(=O)NCCO)C(=O)N[C@@H](COC(=O)[C@@H](CC=C)Cc1ccc(F)cc1)Cc1c[nH]c2ccccc12	-0.26%
O=C1NC(=O)C2C1C(c1ccc([N+](=O)[O-])cc1)=NN2Cc1ccccc1 (configuration not stated)	1.09% (active)

Structure (SMILES)	inhibition
NC(=O)c1oc2ccccc2c1NC(=O)Cc1ccccc1	0.32%
O=C(N/N=C/C=C/c1ccccc1)C1CC1(c1ccccc1)c1ccccc1 (configuration not stated)	-0.21%
COc1cccc(CNS(=O)(=O)c2csc(C(N)=O)c2)c1	-0.01%
COc1cccc(N(CC(=O)NC2CCCC2)C(=O)Cn2nnc(-c3ccc(C)o3)n2)c1	-0.2%
O=C(NCC(=O)N1CCN(c2ncc(C(F)(F)F)cc2Cl)CC1)c1ccc(Br)o1	-0.34%
O=C(CCCN1C(=O)CSc2ncccc21)N1CCN(c2cccc(C(F)(F)F)c2)CC1	0.01%
CCCCCCCCCCCCCCCC(=O)OC/C=C(C)/C=C/C=C(C)/C=C/C1=C(C)CCCC1(C)C	1.61% (active)
Cc1noc(C)c1COc1ccc2ccc(=O)oc2c1	0.13%
CC(=O)Nc1ccc(/C(C)=N/NC(=O)CN(c2ccccc2Br)S(C)(=O)=O)cc1	0.36%
O=C(Cc1ccc(Br)cc1)N1CCN(c2ccccn2)CC1	11.1% (active)
CCOC(=O)c1c(NC(=O)C2(C)Cc3ccccc3C(=O)O2)sc2c1CCCC2 (configuration not stated)	0.15%
Cc1ccc(-n2c(SCC(=O)Nc3ncc(Cl)cc3Cl)nc3ccccc32)cc1	0.75%
Cc1ccc(S(=O)(=O)N2CC(C)N(S(C)(=O)=O)C2)cc1 (configuration not stated)	-0.07%
O=C(Nc1ccc(NC(=O)c2cccs2)cc1)c1ccc2ccccc2c1	1.22% (active)
CSCCC(NC(=O)COc1ccccc1)C(=O)OCCOc1ccc(F)cc1 (configuration not stated)	0.07%
CN(c1ccccc1)c1ccc(/C=c2\s/c(=C(/C#N)C(=O)C(C)(C)C)n(Cc3ccco3)c2=O)cc1	7.32% (active)
COc1ccc(-c2sc3ccccc3c2-c2ccc(OCCN3CCOCC3)cc2)cc1	0.31%
Cc1ccc(Cn2c(C)nc3c(c2=O)c2nc4ccccc4nc2n3Cc2ccco2)cc1	0.94% (active)
O=C(Cc1ccc(Br)cc1)NCCN1CCOCC1	-0.17%
CCOC(=O)C1(Cc2cccc(OC)c2)CCCN(C(=O)CCSC)C1 (configuration not stated)	0.41%
Cc1cc(C(=O)NNC(=O)c2cccc(S(=O)(=O)N3CCOCC3)c2)c2ccccc2n1	0%
CC(=O)C1(C)N(O)C(C)(C)C(c2cccs2)=[N+]1[O-] (configuration not stated)	-0.09%
CCOC(=O)CNC(=O)/C=C/c1c(Cl)cccc1Cl	-1.16%

Structure (SMILES)	inhibition
CCN(CC)CC(=O)Nc1nn(-c2ccccc2)nc1C(N)=O	0.02%
O=C(NN1C(=O)C2CCCCC2C1=O)c1ccco1 (configuration not stated)	-0.1%
Cc1ccc(C)c(NC(=O)c2ccc(OC(=O)c3ccco3)cc2)c1	0.04%
CC1CCc2c(sc3c2C2=NS(=O)(=O)CCN2C=N3)C1 (configuration not stated)	0.15%
Cc1ccccc1NC(=O)CSC(=O)c1ccccc1	-0.08%
C[n+]1ccc(/C=C/c2c[nH]c3ccccc23)cc1	2.57% (active)
CCCCCC(=O)Nc1ccc(C(=O)N/N=C/c2ccc([N+](=O)[O-])cc2)cc1	9.14% (active)
CCOC(=O)c1c(NC(=S)NC(=O)c2ccco2)sc2c1CCCC2	1.02% (active)
COCC(C)NC(=O)c1ccc(-n2nc(C(F)(F)F)cc2-c2cccs2)cc1 (configuration not stated)	-0.07%
c1cnc(Nc2nc(-c3ccc4ccccc4c3)cs2)nc1	0.79% (active)
CCN(CC)CCNC(=O)CCCCCn1c(=O)[nH]c2cc(C(=O)OC)ccc2c1=O	-0.02%
CCCc1nnc(SCC(=O)Nc2ccc(C(=O)OCC)cc2)o1	2.83% (active)
CCOc1ccc(NC(=O)c2cccc3c2C(=O)N(CC2CCCO2)C3)cc1 (configuration not stated)	0.06%
Cc1nn(C)cc1N1C(=O)c2cccc3c(N)ccc(c23)C1=O	0.48% (active)
Cc1cc(/C=N/NC(=O)CC2(C)OCCO2)c(C)n1-c1ccc(Cl)c(Cl)c1	1.6% (active)
O=C(NCc1ccc2c(c1)OCO2)C(=O)NCC1OCCN1S(=O)(=O)c1ccc(F)cc1 (configuration not stated)	0.25%
CC1=C(/C=C/C(C)=C/C=C/C(C)=C/C=C/C=C(C)/C=C/C=C(C)/C=C/C2=C(C)CCCC2(C)C)C(C)(C)CCC1	0.08%
Cc1cc(C)cc(NC(=O)C(OC(=O)c2ccc(O)cc2)c2ccccc2)c1 (configuration not stated)	0.91% (active)
Nc1nnc(C2CCCC2)s1	0.48%
Cc1ccc(C(=O)Nc2ccn(C)n2)cc1	-0.02%
CCOc1ccccc1C1NC(=O)NC(C)=C1C(=O)OCc1ccco1 (configuration not stated)	0.02%
COC(=O)[C@]1(CC(C)C)N[C@H](c2ccc(SC3CCCCC3)cc2)[C@@H]2C(=O)N(C)C(=O)[C@@H]21	-0.02%
CCC1(CC)NC(=O)N(CC(=O)OCC(=O)NC(=O)c2ccccc2)C1=O	0.07%
